The whole screen tested about 1,100 compounds, of which about 760 (69%) were called active. How the calls were made is not given here. The set was probably picked from earlier hits. This is one part of the list.
Test: M. tuberculosis growth inhibition, HTS (AID 1259417);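 further: bacteria grown with compound for 5 days at 37 °C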
Details: stronger effect = higher value, concentration not given here
[1] = M. tuberculosis DsRed fluorescence growth inhibition
[2] = M. tuberculosis growth inhibition

SMILES	inhibition [1]	inhibition [2] [%]
Cc1c(Cl)ccc2sc(N(CCCn3ccnc3)C(=O)c3ccco3)nc12	98.6% (active)	99.5
CCOC(=O)CSc1nc(N)c(C#N)c(-c2cccs2)c1C#N	-3.66% (inactive)	10.2
O=C(Oc1cccc2cccnc12)c1cc2ccccc2oc1=O	99.2% (active)	100
Cc1cc(C)cc(COc2ccc3c(C)c(CCC(=O)O)c(=O)oc3c2C)c1	13.5% (inactive)	-13.6
O=[N+]([O-])c1ccc(/C=N/n2c(CO)nc3ccccc32)s1	96.6% (active)	97.7
CC(C)(C)c1ccc(C(=O)Nc2nccs2)cc1Br	17.6% (inactive)	-5.32
CCOC(=O)c1c(NC(=O)c2ccc([N+](=O)[O-])c(C)c2)sc(C)c1-c1ccccc1	2.11% (inactive)	-28.3
CC(C(=O)OCc1ccccc1)n1cnc2scc(-c3ccc(Br)cc3)c2c1=O (stereo not given)	-4.93% (inactive)	-4.92
O=c1oc(-c2ccccc2Br)nc2sc3c(c12)CCCC3	99.7% (active)	98.6
Cc1cccc(OCc2nnc(SCC(=O)OC3CCCCC3)o2)c1	82.9% (active)	94.9
COC(=O)COc1cccc(NC(=O)c2cccc(C)c2)c1	14.1% (active)	40.2
CCc1ccc(Oc2coc3cc(OC(C)C(=O)OC)ccc3c2=O)cc1 (stereo not given)	65.1% (active)	92.2
COc1ccc(C(C)(C)C)cc1NC(=S)Nc1ccc(Cl)c(Cl)c1	0.0351% (inactive)	-14.6
Cc1ccc(-c2nnc3sc(Cc4ccccc4)nn23)cc1	100% (active)	99.4
CCN(CC)S(=O)(=O)c1ccc(Cl)c(C(=O)Oc2cccc3cccnc23)c1	100% (active)	99.3
O=C1C=C(c2ccccc2)C(=O)c2ccccc21	12% (active)	58.3
COC(=O)COc1ccc(-c2ccc(F)cc2)cc1C=O	39.2% (active)	85.5
CCOC(=O)c1ccc(NC(=O)c2ccc(C)s2)cc1	91.5% (active)	65.1
O=C(c1ccccc1)c1ccc(OCC(O)Cn2cnc3ccccc32)cc1 (stereo not given)	-0.545% (inactive)	-3.24
COc1ccc(C2(CNC(=O)c3cc([N+](=O)[O-])cc([N+](=O)[O-])c3)CCCC2)cc1OC	98.6% (active)	94.9
CCCOC(=O)CSc1nnc(-c2cc(OC)c(OC)c(OC)c2)o1	71.2% (active)	87.3
O=C(Nc1nnc(-c2cccs2)o1)c1cccc(C(F)(F)F)c1	1.3% (inactive)	6.76
O=C(Nc1nccs1)c1ccc(CSc2ccccc2)o1	28.2% (active)	69.6

SMILES	inhibition [1]	inhibition [2] [%]
COC(=O)CSc1ncnc2c1cnn2-c1ccc(F)cc1	27.3% (active)	86.2
Cc1ccc(-n2cnc3cc(NCc4cccs4)ccc32)cc1	18.8% (active)	35.4
CCOC(=O)COc1cccc(C=C2Oc3cc(OC)ccc3C2=O)c1	31.7% (active)	54
Cc1ccc(-c2csc(Nc3ccc(S(N)(=O)=O)cc3)n2)cc1	33.4% (active)	44.5
COc1ccc(C2(C(=O)Nc3ccc(Br)cc3)CCCC2)cc1	63.2% (active)	81.4
CC(NS(=O)(=O)c1cccc(Cl)c1)C(=O)Nc1ccc(Br)cc1F (stereo not given)	11.5% (inactive)	13.5
CCCC(=O)Nc1nnc(-c2ccc(C)cc2C)o1	2.17% (inactive)	26.4
COC(=O)COc1ccc2cc(-c3ccc(OC)c(OC)c3)c(=O)oc2c1	26.7% (active)	45
CCOC(=O)COc1cc2c3c(c(=O)oc2cc1C)CCCC3	43% (active)	89.3
Cc1cc(Sc2ncnc(N)c2[N+](=O)[O-])ncn1	99.4% (active)	100
CC(C)C(=O)N1CCN(c2ccccc2NC(=O)c2ccc([N+](=O)[O-])o2)CC1	19.7% (inactive)	5.43
CCOC(=O)COc1ccc(C=C2Oc3cc(OC)ccc3C2=O)cc1	60.8% (active)	79.9
COc1cc(Br)cc2cc(C(=O)Nc3cccc(C(F)(F)F)c3)c(=O)oc12	10.9% (inactive)	29.4
CC(C)C(=O)N1CCN(c2ccc(NC(=O)c3ccc([N+](=O)[O-])o3)cc2)CC1	99.1% (active)	100
O=C(C[n+]1cc(-c2ccc(Cl)c(Cl)c2)n2c1CCC2)N1c2ccccc2Sc2ccccc21	37.7% (active)	43.1
CC(C)COc1ccc(-c2nn(-c3ccccc3)cc2C(=O)Nc2nccs2)cc1	2.38% (inactive)	-24.1
O=C(Nc1nnc(-c2cccs2)o1)c1ccco1	-2.8% (inactive)	-18.4
CSc1nc2ccc(NC(=O)C3CC(=O)N(Cc4ccccc4)C3)cc2s1 (stereo not given)	10.7% (inactive)	22.1
O=C(NCC1COc2ccccc2O1)c1ccc(NC(=O)C2COc3ccccc3O2)cc1 (stereo not given)	0.302% (inactive)	-8.66
CCCCC(=O)Nc1nnc(-c2ccc(Cl)s2)o1	0.12% (inactive)	19.7
CN(C)CC1CC(C(C)(C)C)CCC1=O (stereo not given)	63.9% (active)	85.1
COC(=O)CSc1nnc(-c2ccc(Cl)cc2)o1	61.4% (active)	85
